Measured values taken from the supplement of paper PMC9433436.
± gives the standard deviation of the averaged measurements. Whole data set: some 4,100 sequences, median “relative kcat/Km (krel) vs genomic leader AAAGAU” near 1.7, cut for the highest 2% near 6.5. For the sample, the highest values were picked, then their nearest neighbours and some sequences at random.

Target: T1, E. coli RNase P holoenzyme (M1 P RNA + rnpA protein) (UniProt P0A7Y8)
T1 sequence: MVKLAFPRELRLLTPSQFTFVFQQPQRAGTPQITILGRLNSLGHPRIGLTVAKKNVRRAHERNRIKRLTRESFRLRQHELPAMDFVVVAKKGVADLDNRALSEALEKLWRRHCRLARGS
Test: relative kcat/Km (krel) vs genomic leader AAAGAU (relative (reference leader = 1)); higher = faster RNase P cleavage
Description: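 HTS-Kin: a pool of ptRNA-Met (21C construct) with all 4096 combinations of 5' leader nucleotides N(-6) to N(-1) was processed in vitro by E. coli RNase P (P RNA + rnpA/C5 protein) under multiple-turnover conditions at 37 C, pH 8, 17.5 mM MgCl2. Residual substrate was Illumina-sequenced at several fractions reacted, and relative kcat/Km (krel) was computed by internal competition kinetics, calibrated to the genomic leader (AAAGAU = 1). The listed hexamer is the varied N(-6)..N(-1) leader (DNA letters), and it sits between a fixed 5' stem-loop flank (GCAUGCACGAAAGUGCGUGCUAUGAA) and the mature tRNA-Met starting GGCUACGUAGCUCAGUUGG. Two technical replicates are averaged.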

[1] = fraction of substrate reacted: ~9-10% (9.79% repeat 1, 9.1% repeat 2)
[2] = fraction of substrate reacted: ~13-16% (15.68% repeat 1, 13.17% repeat 2)
[3] = fraction of substrate reacted: ~26-29% (28.66% repeat 1, 26.4% repeat 2)

| Sequence | relative kcat/Km [1] | relative kcat/Km [2] | relative kcat/Km [3] |
| --- | --- | --- | --- |
| TTAAGA | 1.95 ± 0.61 | 2.89 ± 0.47 | 3.88 ± 1.5 |
| GACAAA | 4.01 ± 1.6 | 4.49 ± 0.5 | 6.91 ± 2.5 |
| CCTTAT | 3.19 ± 0.95 | 4.47 ± 0.36 | 6.48 ± 2.4 |
| CACAGC | 3.88 ± 1.2 | 4.31 ± 1.1 | 5.98 ± 2.7 |
| CTCGCA | 4.01 ± 1.4 | 4.94 ± 0.48 | 6.71 ± 2.1 |
| CGGAGG | 0.395 ± 0.29 | – | – |
| ACCTAA | 2.83 ± 0.76 | 4.49 ± 0.31 | 6.74 ± 2.3 |
| ATCTCA | 3.67 ± 2 | 4.25 ± 0.21 | 6.06 ± 2.4 |
| TGAACT | 1.41 ± 0.67 | 1.85 ± 0.71 | 2.58 ± 0.76 |
| ACCGGC | 1.08 ± 0.83 | – | – |
| GTTTTA | 2.83 ± 1.7 | 2.56 ± 0.17 | 3.52 ± 1 |
| CACAGG | 0.41 ± 0.093 | – | 1.35 ± 0.051 |
| GACAAG | 2 ± 1.4 | 2.152 ± 0.02 | 4.06 ± 0.99 |
| CCCTCT | 2.96 ± 0.6 | 3.23 ± 0.81 | 3.9 ± 0.73 |
| TGCCGA | 2.99 ± 0.37 | 2.99 ± 1.4 | 4.69 ± 1.9 |
| GCGTAC | 2.64 ± 0.68 | 1.98 ± 0.25 | 3.77 ± 1.5 |
| AGTTTT | 2.68 ± 0.23 | 3.38 ± 0.73 | 5.01 ± 1.8 |
| TTCAGC | 5.19 ± 1.6 | 6.48 ± 1.2 | 9.03 ± 3.9 |
| AAATTC | 2.35 ± 1.4 | 1.98 ± 0.19 | 2.34 ± 0.6 |
| ATCGAG | 2.14 ± 2.1 | 1.29 ± 0.12 | 3.85 ± 0.66 |
| TCGTCC | 3.8 ± 0.41 | 5.03 ± 1.6 | 6.93 ± 3.5 |
| CTCCGT | – | 1.79 ± 1.2 | 2.01 ± 1.7 |
| TCCGAG | 2.34 ± 0.033 | 2.52 ± 1.4 | 5.01 ± 2.2 |
| GTTCAT | 3.32 ± 0.77 | 4.43 ± 0.92 | 6.51 ± 3 |
| GGCGGC | – | – | 0.914 ± 0.47 |
| TTCCGA | 4.31 ± 1.2 | 6.28 ± 2 | 9.5 ± 4.6 |

| Sequence | relative kcat/Km [1] | relative kcat/Km [2] | relative kcat/Km [3] |
| --- | --- | --- | --- |
| CACTAT | 4.78 ± 1.4 | 6.06 ± 2 | 8.37 ± 3.9 |
| CAACCC | 1.41 ± 0.43 | 1.26 ± 0.56 | 1.22 ± 0.096 |
| CCCTTT | 2.73 ± 0.52 | 3.73 ± 1.1 | 5.02 ± 2 |
| CCCTAT | 3.137 ± 0.006 | 5.47 ± 1.1 | 7.09 ± 3.1 |
| TGTCAG | – | 1.4 ± 0.17 | 3.3 ± 0.62 |
| CACCAT | 4.34 ± 1.2 | 4.72 ± 0.96 | 7.01 ± 2.9 |
| TGCTAA | 2.19 ± 0.95 | 2.88 ± 0.23 | 3.74 ± 1.1 |
| TTTTAG | 3.3 ± 2.5 | 2.5 ± 0.78 | 4.51 ± 1.2 |
| GTCAGG | 0.667 ± 0.23 | 1.03 ± 0.2 | 2.57 ± 1.1 |
| GTGTCT | 0.45 ± 0.21 | 1.24 ± 0.15 | 1.44 ± 0.22 |
| CTTTAA | 3.07 ± 1.6 | 3.8 ± 0.23 | 5.72 ± 2 |
| TACAGG | – | – | 1.7 ± 0.63 |
| TACCGG | – | – | 1.29 ± 0.22 |
| GTCTTA | 4.14 ± 1.1 | 5.78 ± 0.74 | 7.65 ± 2.9 |
| CTCGAA | 4.31 ± 0.54 | 6.4 ± 1.7 | 8.12 ± 3.5 |
| ACCATA | 2.8 ± 1.8 | 2.2 ± 0.51 | 3.64 ± 0.82 |
| GAATTA | 1.25 ± 0.15 | 1.82 ± 0.37 | 2.25 ± 0.75 |
| TGCAAC | 1.87 ± 0.58 | 1.45 ± 0.22 | 2.22 ± 0.84 |
| CCCCCT | 2.27 ± 1.8 | 1.25 ± 0.29 | 1.95 ± 0.15 |
| ACCTAC | 3.44 ± 1.2 | 4.53 ± 0.77 | 5.77 ± 2.1 |
| TCGTAA | 3.3 ± 0.9 | 3.79 ± 0.62 | 6.16 ± 2.7 |
| AACTAC | 3.89 ± 1.7 | 4.66 ± 0.63 | 6.38 ± 2.5 |
| TTCACT | 4.07 ± 1.2 | 5.27 ± 1.4 | 7.57 ± 3.1 |
| ATCGAC | 3.59 ± 0.99 | 4.75 ± 0.93 | 6.92 ± 2 |
| CCACCC | 2 ± 0.12 | 1.27 ± 0.51 | 2.49 ± 0.73 |
| GACTGC | 3.44 ± 0.14 | 3.38 ± 0.99 | 4.88 ± 1.6 |

| Sequence | relative kcat/Km [1] | relative kcat/Km [2] | relative kcat/Km [3] |
| --- | --- | --- | --- |
| GTCGCC | 4.34 ± 1.4 | 5.5 ± 0.42 | 7.93 ± 3.1 |
| CAAAAA | 1.14 ± 0.13 | 0.985 ± 0.72 | 2.42 ± 0.98 |
| ACAGTG | – | – | 0.981 ± 0.72 |
| TGACTT | 1.97 ± 0.23 | 2.77 ± 0.65 | 3.33 ± 1.3 |
| TGCAAA | 0.962 ± 0.78 | 1.86 ± 0.54 | 2.7 ± 1.3 |
| GCTGAT | 1.1 ± 0.57 | 1.1 ± 0.49 | 0.636 ± 0.14 |
| ATCCTA | 3.22 ± 1.7 | 3.39 ± 0.28 | 4.55 ± 1.7 |
| TTCAGT | – | 2.35 ± 1.7 | 3.37 ± 2.9 |
| GGTTAA | 0.853 ± 0.094 | 1.16 ± 0.33 | 1.35 ± 0.6 |
| AGTAAG | – | 1.26 ± 0.66 | 3.3 ± 0.62 |
| CCCACT | 1.87 ± 1.1 | 1.27 ± 0.14 | 2.79 ± 0.067 |
| AATACA | 1.91 ± 0.78 | 1.7 ± 0.041 | 2.02 ± 0.66 |
| ATTTAT | 3.82 ± 1.8 | 4.84 ± 0.46 | 7.02 ± 3 |
| GTCGCA | 4.66 ± 1.2 | 5.5 ± 1.6 | 7.77 ± 3.1 |
| GTCTTG | 2.05 ± 1.9 | 1.96 ± 0.21 | 3.58 ± 0.69 |
| CTTCAG | – | 1.26 ± 0.073 | 2.21 ± 0.1 |
| TTTTAC | 3.74 ± 1.1 | 4.76 ± 1.2 | 7.2 ± 3.2 |
| CGCGTA | 2.07 ± 0.78 | 1.48 ± 0.56 | 2.18 ± 0.99 |
| CAAACG | – | 0.172 ± 0.13 | 0.797 ± 0.69 |
| AGTCAA | 2.58 ± 0.11 | 4 ± 1.2 | 6.05 ± 2.9 |
| TTCTGT | – | – | 2.43 ± 1.9 |
| TCGGTG | 0.643 ± 0.43 | – | 0.367 ± 0.27 |
| TTCCTG | – | – | 1.68 ± 1.1 |
| CCGGTA | 1.49 ± 0.78 | 1.25 ± 0.69 | – |
| GGAAAC | 1.99 ± 1.4 | 1.61 ± 1.1 | 2.23 ± 0.17 |
| CTCTGG | 0.652 ± 0.17 | – | 1.31 ± 0.49 |

| Sequence | relative kcat/Km [1] | relative kcat/Km [2] | relative kcat/Km [3] |
| --- | --- | --- | --- |
| CACGCA | 2.14 ± 0.48 | 3.31 ± 1.5 | 4.91 ± 1.6 |
| ACCGAC | 2.3 ± 2.1 | 3.17 ± 0.29 | 4.58 ± 1 |
| GGCTCC | 2.56 ± 0.54 | 1.96 ± 0.23 | 2.25 ± 0.7 |
| TACACG | 2.67 ± 2.1 | 2.37 ± 0.74 | 3.55 ± 0.64 |
| CTCATG | – | 1.28 ± 0.22 | 3.1 ± 0.052 |
| CTCGTC | 2.68 ± 0.76 | 3.41 ± 0.98 | 5.19 ± 2 |
| CTTATT | 2.42 ± 1 | 2.76 ± 0.34 | 3.73 ± 1.6 |
| CGCCAA | 2.95 ± 0.91 | 3.15 ± 0.75 | 5.09 ± 1.8 |
| CATCGT | – | – | 1.54 ± 1.2 |
| GCGAAA | 2.4 ± 0.62 | 1.36 ± 0.072 | 2.16 ± 0.076 |
| CGTCAG | 0.776 ± 0.25 | 1.34 ± 0.28 | 3.11 ± 0.5 |
| GACTAT | 4.87 ± 2 | 5.68 ± 1.6 | 8.33 ± 3.5 |
| CTCCCC | 2.43 ± 0.053 | 3.34 ± 1 | 4.73 ± 2.2 |
| CGTCAA | 1.61 ± 0.25 | 3.42 ± 0.92 | 5.08 ± 1.4 |
| ATTCAT | 2.95 ± 1.6 | 3.71 ± 0.32 | 5.56 ± 2.2 |
| ACAACT | – | – | 1.07 ± 0.15 |
| CTGACC | – | 0.599 ± 0.52 | 1.2 ± 0.63 |
| TTTTTA | 3.12 ± 2.4 | 2.58 ± 0.21 | 3.44 ± 0.81 |
| ATACTT | 1.93 ± 1.3 | 1.97 ± 0.58 | 2.62 ± 1.1 |
| ATGCCG | – | – | 0.567 ± 0.043 |
| AACTTC | 3.37 ± 1.2 | 3.49 ± 0.17 | 4.33 ± 1.5 |
| GCAATG | – | – | 1.35 ± 0.34 |
| AACTAA | 2.93 ± 0.16 | 4.29 ± 1.7 | 6.5 ± 3.1 |
| AATTAA | 2.86 ± 2 | 3.37 ± 0.39 | 4.73 ± 1.6 |
